What all share (experiment): protein-binding microarray (PBM); PBM: ~300 nM protein, 6 mM HEPES pH 7.8, 80 mM KCl, 0.5 mM EDTA, 0.5 mM EGTA, 6% glycerol, 35 ng/ul poly-dIdC, 1% milk, 1 h, room temperature; Ap Aiptasia and Nv Nematostella (sea anemones) / Co Capsaspora / Aq Amphimedon (sponge) / Dm Drosophila / Hu human; RHD is the Rel homology domain; high values mean tight binding
Holding throughout (conditions): dsDNA, one strand shown

One test has as its target T1, GST-Ap-NF-kB RHD (Exaiptasia pallida (Aiptasia), UniProt A0A913YAJ5 2-422).
T1 sequence: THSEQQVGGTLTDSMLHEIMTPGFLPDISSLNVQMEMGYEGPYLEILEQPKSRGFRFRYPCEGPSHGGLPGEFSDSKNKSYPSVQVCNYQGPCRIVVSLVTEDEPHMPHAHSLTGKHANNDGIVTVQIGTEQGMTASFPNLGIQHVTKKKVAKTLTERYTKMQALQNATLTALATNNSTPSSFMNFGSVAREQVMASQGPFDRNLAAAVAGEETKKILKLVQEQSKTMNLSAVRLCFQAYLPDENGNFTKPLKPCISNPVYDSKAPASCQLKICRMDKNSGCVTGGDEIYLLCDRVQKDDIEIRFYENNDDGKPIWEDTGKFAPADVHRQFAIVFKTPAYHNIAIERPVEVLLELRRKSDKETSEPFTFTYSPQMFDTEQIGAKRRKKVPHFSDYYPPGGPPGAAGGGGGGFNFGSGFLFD

Test [1] addresses T2, GST-Nv-NF-kB (Cys allele) (Nematostella vectensis, UniProt E5G601 2-411).
T2 sequence: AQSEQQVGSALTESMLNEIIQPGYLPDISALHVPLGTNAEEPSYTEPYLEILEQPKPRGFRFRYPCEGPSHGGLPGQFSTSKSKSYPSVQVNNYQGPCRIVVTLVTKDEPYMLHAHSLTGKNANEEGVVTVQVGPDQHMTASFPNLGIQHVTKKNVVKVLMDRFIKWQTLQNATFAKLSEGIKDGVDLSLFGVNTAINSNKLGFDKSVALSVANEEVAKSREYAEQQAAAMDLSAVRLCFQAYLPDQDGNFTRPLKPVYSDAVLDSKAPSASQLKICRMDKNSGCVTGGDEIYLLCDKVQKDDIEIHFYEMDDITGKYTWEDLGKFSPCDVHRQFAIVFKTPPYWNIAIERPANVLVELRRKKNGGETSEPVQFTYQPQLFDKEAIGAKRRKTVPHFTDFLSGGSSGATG

Test [2] deals with T3, GST-Nv-NF-kB (Ser allele) (Nematostella vectensis, UniProt A7UNT2 2-411).
T3 sequence: T2 sequence with Q21R, C66S, S207N, E215Q, V217A, E225K, A268E, D399E

A further test addresses T4, GST-Dm-Relish (Drosophila melanogaster, UniProt Q94527 99-473).
T4 sequence: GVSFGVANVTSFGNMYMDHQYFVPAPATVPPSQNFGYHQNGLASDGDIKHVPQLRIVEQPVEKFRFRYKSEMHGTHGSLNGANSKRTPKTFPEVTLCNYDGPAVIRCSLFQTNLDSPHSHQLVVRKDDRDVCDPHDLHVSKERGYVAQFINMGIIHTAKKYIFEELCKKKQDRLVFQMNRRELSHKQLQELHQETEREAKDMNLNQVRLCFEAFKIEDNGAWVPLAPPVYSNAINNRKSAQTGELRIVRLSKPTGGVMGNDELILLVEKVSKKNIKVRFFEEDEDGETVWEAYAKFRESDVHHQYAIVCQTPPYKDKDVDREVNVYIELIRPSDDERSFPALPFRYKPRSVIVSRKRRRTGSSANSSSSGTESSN

For a further test, the target named is T5, GST-Aq-NF-kB (Amphimedon queenslandica, UniProt A9Y5G7 2-389).
T5 sequence: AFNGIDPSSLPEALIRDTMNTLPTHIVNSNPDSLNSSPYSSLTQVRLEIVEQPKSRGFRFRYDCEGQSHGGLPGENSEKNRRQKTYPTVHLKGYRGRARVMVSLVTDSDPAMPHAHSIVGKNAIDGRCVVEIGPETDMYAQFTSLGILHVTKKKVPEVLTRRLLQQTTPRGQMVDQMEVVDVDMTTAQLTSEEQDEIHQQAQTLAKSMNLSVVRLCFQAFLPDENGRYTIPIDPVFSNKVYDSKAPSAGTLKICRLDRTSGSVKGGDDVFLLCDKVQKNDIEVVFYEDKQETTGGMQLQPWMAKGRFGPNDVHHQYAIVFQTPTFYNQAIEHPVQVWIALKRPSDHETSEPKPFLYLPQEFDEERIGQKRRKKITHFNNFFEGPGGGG

A further test concerns the target T6, GST-Co-NF-kB (Capsaspora owczarzaki, UniProt F1ARL5 200-546).
T6 sequence: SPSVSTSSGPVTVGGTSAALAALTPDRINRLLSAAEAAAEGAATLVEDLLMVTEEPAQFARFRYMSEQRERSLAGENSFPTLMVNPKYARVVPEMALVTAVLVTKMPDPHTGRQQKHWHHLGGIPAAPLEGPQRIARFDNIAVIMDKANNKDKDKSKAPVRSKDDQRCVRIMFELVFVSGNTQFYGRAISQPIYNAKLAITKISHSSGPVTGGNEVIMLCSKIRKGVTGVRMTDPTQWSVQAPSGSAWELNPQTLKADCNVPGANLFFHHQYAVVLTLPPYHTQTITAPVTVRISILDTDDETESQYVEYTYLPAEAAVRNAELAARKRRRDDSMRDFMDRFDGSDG

Residue numbers refer to the chain shown, from its start.

Turning to “CCGATTAACATCAAAAAATTACCTGATGTTAATCGGGTCTTGATTCGCTTGACGCTGCTG”, the binding signal in the test with GST-Ap-NF-kB RHD was determined as 2.19 z-score; in test [1], 4.07 z-score; in test [2], 6.92 z-score; with GST-Dm-Relish it was 6.23 z-score; with GST-Aq-NF-kB, 3.3 z-score.

In the case of “CCGATTAACATCACCGCTTCCCTTGATGTTAATCGGGTCTTGATTCGCTTGACGCTGCTG”, the binding signal came to 1.62 z-score with GST-Ap-NF-kB RHD, 1.86 z-score in test [1], 1.46 z-score in the test with GST-Co-NF-kB and 2 z-score with GST-Aq-NF-kB.

On to “CCGATTAACATCAGGGACGGAAATGATGTTAATCGGGTCTTGATTCGCTTGACGCTGCTG”, for which the binding signal amounted to 2.7 z-score in the test with GST-Ap-NF-kB RHD, 3.44 z-score in test [1], 2.07 z-score in the test with GST-Co-NF-kB and 2.84 z-score with GST-Aq-NF-kB.

In the case of “CCGATTAACATCAACTGGGAAAATGATGTTAATCGGGTCTTGATTCGCTTGACGCTGCTG”, the binding signal with GST-Ap-NF-kB RHD was determined as 1.66 z-score; in test [1], 3.04 z-score; with GST-Co-NF-kB, 3.52 z-score; with GST-Aq-NF-kB, 1.65 z-score.

Take “CCGATTAACATCATGATGGGAAATGATGTTAATCGGGTCTTGATTCGCTTGACGCTGCTG”: the binding signal with GST-Ap-NF-kB RHD came to 1.17 z-score; in test [1], 2.84 z-score; in the test with GST-Co-NF-kB, 1.71 z-score; in the test with GST-Aq-NF-kB, 1.64 z-score.

Consider “CCGATTAACATCAGCTCCCCCCCTGATGTTAATCGGGTCTTGATTCGCTTGACGCTGCTG”, for which the binding signal turned out to be 5.26 z-score in the test with GST-Ap-NF-kB RHD, 3.87 z-score in test [1], 5.77 z-score with GST-Co-NF-kB and 3.99 z-score in the test with GST-Aq-NF-kB.

“CCGATTAACATCATGTTGGGAAATGATGTTAATCGGGTCTTGATTCGCTTGACGCTGCTG”: the binding signal amounted to 1.02 z-score with GST-Ap-NF-kB RHD, 2.29 z-score in test [1], 2.51 z-score in the test with GST-Co-NF-kB and 1.2 z-score with GST-Aq-NF-kB.

Consider “CCGATTAACATCATACAAGGGAGTGATGTTAATCGGGTCTTGATTCGCTTGACGCTGCTG”, for which the binding signal with GST-Ap-NF-kB RHD came out at 1.02 z-score; in test [1], 1.41 z-score; in the test with GST-Co-NF-kB it was 1.46 z-score; with GST-Aq-NF-kB it was 2.84 z-score.

For the sequence “CCGATTAACATCACCCAGTTCCCTGATGTTAATCGGGTCTTGATTCGCTTGACGCTGCTG”, the binding signal with GST-Ap-NF-kB RHD is 1.22 z-score; in test [1], 1.21 z-score; with GST-Co-NF-kB, 1.44 z-score; in the test with GST-Aq-NF-kB it was 1.7 z-score.

As for “CCGATTAACATCACTTTCCCAAATGATGTTAATCGGGTCTTGATTCGCTTGACGCTGCTG”, the binding signal with GST-Ap-NF-kB RHD turned out to be 1.27 z-score; in test [1], 2.64 z-score; with GST-Co-NF-kB it was 2.28 z-score; in the test with GST-Aq-NF-kB, 1.54 z-score.

“CCGATTAACATCACCCACTTCCCTGATGTTAATCGGGTCTTGATTCGCTTGACGCTGCTG”: the binding signal in the test with GST-Ap-NF-kB RHD was determined as 1.06 z-score; in test [1] it was 1.67 z-score; in the test with GST-Co-NF-kB, 1.4 z-score; in the test with GST-Aq-NF-kB, 1.65 z-score.

Take “CCGATTAACATCAGGGGAGTGTATGATGTTAATCGGGTCTTGATTCGCTTGACGCTGCTG”: the binding signal was 3.6 z-score in the test with GST-Ap-NF-kB RHD, 3.38 z-score in test [1], 3.2 z-score with GST-Co-NF-kB and 2.89 z-score with GST-Aq-NF-kB.

“CCGATTAACATCAGACATTCCCATGATGTTAATCGGGTCTTGATTCGCTTGACGCTGCTG”: the binding signal with GST-Ap-NF-kB RHD worked out at 1.46 z-score; in test [1] it was 2.27 z-score; in the test with GST-Co-NF-kB, 1.37 z-score; with GST-Aq-NF-kB, 2.26 z-score.

For “CCGATTAACATCAGGGAAAGGTATGATGTTAATCGGGTCTTGATTCGCTTGACGCTGCTG”, the binding signal with GST-Ap-NF-kB RHD turned out to be 2.16 z-score; in test [1], 3.44 z-score; with GST-Co-NF-kB, 2.67 z-score; in the test with GST-Aq-NF-kB, 3.59 z-score.

For the sequence “CCGATTAACATCACTCCCTAAAATGATGTTAATCGGGTCTTGATTCGCTTGACGCTGCTG”, the binding signal in the test with GST-Ap-NF-kB RHD is 1.35 z-score; in test [1] it was 2.35 z-score; in the test with GST-Co-NF-kB, 1.22 z-score; with GST-Aq-NF-kB, 3.48 z-score.

“CCGATTAACATCAGAATCTCCCATGATGTTAATCGGGTCTTGATTCGCTTGACGCTGCTG”: the binding signal with GST-Ap-NF-kB RHD was 1.74 z-score; in test [1], 2.74 z-score; with GST-Co-NF-kB, 1.64 z-score; in the test with GST-Aq-NF-kB, 2.73 z-score.

With “CCGATTAACATCAGTACGGGAAATGATGTTAATCGGGTCTTGATTCGCTTGACGCTGCTG”, the binding signal turned out to be 1.79 z-score in the test with GST-Ap-NF-kB RHD, 3.11 z-score in test [1], 2.65 z-score in the test with GST-Co-NF-kB and 2.81 z-score with GST-Aq-NF-kB.

The values above are taken from article PMC5700166.
